Results from PubChem BioAssay (Tox21).
“And” between values parts separate entries of the source, which are not always exact repeats. Equal entries are not always repeated. Inconclusive results are not listed. The source holds several records for some structures; these can differ, active in one and inactive in another. The source made the active and inactive calls. Unless noted, calls come from the whole dose curve; as a rule, active = well fitted curve in the direction sought with a large enough effect in the repeat runs; inconclusive = weak or mixed curves; inactive = no such curve, though single readings can be large; an effect the other way counts as inactive or inconclusive.

Experiments:
[1] = qHTS assay to identify small molecule agonists of the estrogen receptor alpha (ER-alpha) signaling pathway in the presence of an antagonist - cell viability counter screen (AID 1259386);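 note: cells exposed to compounds for 22 h at 37 °C before the viability read; nearly all actives have a fitted effect of over 30% in size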; note: potency is the fitted concentration of half-maximal effect
In short: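 Using estrogen-depleted VM7Luc4E2 cells, the 15-concentration compound series was applied together with 10.0nM ICI-182,780 and incubated 22hr at 37C/5% CO2. Cell viability was then scored by CellTiter-Fluor.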

[2] = molecular target: Progesterone receptor (Homo sapiens) (UniProt P06401); assay: qHTS assay to identify small molecule agonists of the progesterone receptor (PR) signaling pathway (AID 1346784; calls by dose curve; note: nearly all actives have a fitted effect of over 30% in size)
Progesterone receptor (Homo sapiens), sequence (P06401 whole entry, looked up): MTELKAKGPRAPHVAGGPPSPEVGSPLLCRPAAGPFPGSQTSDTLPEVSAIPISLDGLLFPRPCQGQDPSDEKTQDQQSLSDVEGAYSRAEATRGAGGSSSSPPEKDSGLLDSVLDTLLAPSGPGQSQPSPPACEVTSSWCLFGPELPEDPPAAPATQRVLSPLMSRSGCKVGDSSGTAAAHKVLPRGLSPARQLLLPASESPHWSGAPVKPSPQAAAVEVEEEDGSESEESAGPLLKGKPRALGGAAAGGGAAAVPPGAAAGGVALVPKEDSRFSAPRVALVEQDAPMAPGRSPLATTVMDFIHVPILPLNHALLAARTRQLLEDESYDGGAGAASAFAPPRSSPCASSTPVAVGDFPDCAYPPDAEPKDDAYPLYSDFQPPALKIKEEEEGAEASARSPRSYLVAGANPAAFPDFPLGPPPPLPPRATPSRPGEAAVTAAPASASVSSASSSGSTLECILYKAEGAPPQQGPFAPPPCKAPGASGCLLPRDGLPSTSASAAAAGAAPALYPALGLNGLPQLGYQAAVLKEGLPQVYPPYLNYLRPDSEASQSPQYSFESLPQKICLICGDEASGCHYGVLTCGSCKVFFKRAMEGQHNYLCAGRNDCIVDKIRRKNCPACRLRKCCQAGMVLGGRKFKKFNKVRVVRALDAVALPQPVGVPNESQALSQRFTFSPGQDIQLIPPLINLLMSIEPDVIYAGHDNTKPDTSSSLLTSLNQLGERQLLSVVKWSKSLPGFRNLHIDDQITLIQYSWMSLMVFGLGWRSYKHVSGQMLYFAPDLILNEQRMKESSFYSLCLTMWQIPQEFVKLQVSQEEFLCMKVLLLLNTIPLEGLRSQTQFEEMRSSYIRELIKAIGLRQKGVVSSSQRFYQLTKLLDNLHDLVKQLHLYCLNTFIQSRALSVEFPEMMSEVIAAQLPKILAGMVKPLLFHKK
In short: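 Cells (PR-UAS-bla HEK 293T, GripTite) were plated in assay medium containing 2% charcoal-stripped FBS and incubated 6 hr. Test compounds in DMSO were added for 16 hr at 37C. FRET substrate was then loaded for 2 hr at room temperature before fluorescence reading.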

[3] = qHTS assay to identify small molecule antagonists of the progesterone receptor (PR) signaling pathway - cell viability counter screen (AID 1346798); note: series mostly up to about 92 µM; nearly all actives have a fitted effect of over 50% in size
In short: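 Counter screen for cytotoxicity: viability of PR-UAS-bla HEK293T cells was measured with CellTiter-Glo luminescence following 16 hr compound exposure in the presence of R5020.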

[4] = qHTS assay to identify small molecule agonists of the progesterone receptor (PR) signaling pathway - cell viability counter screen (AID 1346799; calls by dose curve; note: nearly all actives have a fitted effect of over 45% in size)
In short: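 Cells (PR-UAS-bla HEK293T) are plated at 3,000/well in 2% charcoal-stripped FBS medium, rested 6 hr, dosed and incubated 16 hr at 37C. CellTiter-Glo is then added and luminescence measured after 30 min at room temperature.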

[5] = qHTS assay to identify small molecule antagonists of the TGF-beta/Smad signaling pathway - cell viability counter screen (AID 1346824); note: nearly all actives have a fitted effect of over 50% in size
In short: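 Cytotoxicity counter-screen run in the same wells as the beta-lactamase Smad reporter read: CellTiter-Glo luminescence after 30 min at room temperature. HEK 293T SBE-bla cells had 5 hr compound exposure at 37 C with TGF-beta1 (0.25 ng/mL stock).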

[6] = qHTS assay to identify small molecule agonists of the TGF-beta/Smad signaling pathway - cell viability counter screen (AID 1346829); note: top concentration of the series differs between compounds; nearly all actives have a fitted effect of over 45% in size
In short: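 SBE-bla HEK 293T cells plated overnight, compound exposure 5 hr at 37 C. Viability read in the same wells by CellTiter-Glo luminescence after 30 min at room temperature, following the beta-lactamase read.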

[7] = qHTS assay to identify small molecule agonists of the TGF-beta/Smad signaling pathway (AID 1346859; active = well fitted activation curve with a large enough effect in the signal ratio in the repeat runs, not every such curve was filed as active; the % refers to the signal ratio; note: series mostly up to about 77 µM)
In short: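 Reporter line: HEK 293T with stably integrated SBE-controlled beta-lactamase. Compound exposure lasts 5 hr at 37 C and 5% CO2; substrate loading follows for 2 hr at room temperature, with emission read at 460 and 530 nm.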

[8] = molecular target: Thyrotropin-releasing hormone receptor (Homo sapiens) (UniProt P34981); assay: qHTS assay to identify small molecule antagonists of the thyrotropin-releasing hormone receptor (TRHR) signaling pathway (AID 1346877; active = well fitted inhibition curve with a large enough effect in the repeat runs, not every such curve was filed as active; note: series mostly up to about 51 µM)
Thyrotropin-releasing hormone receptor (Homo sapiens), sequence (P34981 whole entry, looked up): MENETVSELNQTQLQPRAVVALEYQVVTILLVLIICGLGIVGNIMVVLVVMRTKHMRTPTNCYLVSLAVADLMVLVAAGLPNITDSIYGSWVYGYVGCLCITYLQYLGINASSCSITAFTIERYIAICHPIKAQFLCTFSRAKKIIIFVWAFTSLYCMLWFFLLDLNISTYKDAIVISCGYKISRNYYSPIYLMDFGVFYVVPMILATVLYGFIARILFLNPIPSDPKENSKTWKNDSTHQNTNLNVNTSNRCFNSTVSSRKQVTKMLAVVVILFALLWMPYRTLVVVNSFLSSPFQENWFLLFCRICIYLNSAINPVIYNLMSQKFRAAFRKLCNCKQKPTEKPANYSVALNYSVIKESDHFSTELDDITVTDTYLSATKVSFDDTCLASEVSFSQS
In short: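 Calcium signal in dye-loaded TRHR/HEK293 cells; compounds added 5 min before TRH (1 nM final); fluorescence monitored 3 min at 1 s steps.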

[9] = molecular target: Thyrotropin-releasing hormone receptor (Homo sapiens) (UniProt P34981); assay: qHTS assay to identify small molecule agonists of the thyrotropin-releasing hormone receptor (TRHR) signaling pathway (AID 1346891; calls by dose curve;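 note: HEK293 cells expressing TRHR with calcium dye readout; series mostly up to about 58 µM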)
In short: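 Cells: TRHR-Hek293, seeded and incubated 18 h. Dye loading: 2 h at 37 °C. Compound added from DMSO stock by pin tool. Read-out: kinetic calcium fluorescence over 3 min.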

[10] = Human pregnane X receptor (PXR) small molecule agonists, qHTS cell viability counter screen (AID 1346977); note: nearly all actives have a fitted effect of over 50% in size; note: potency is the fitted concentration of half-maximal effect
In short: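 Cytotoxicity counter screen run in the same wells as the PXR luciferase assay, using PXR-Luc HepG2 cells in charcoal-stripped serum medium. Viability: CellTiter-Fluor fluorescence after 24hr compound treatment.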

[11] = Caspase-3/7 induction in HepG2 cells by small molecules, qHTS assay (AID 1346978); note: nearly all actives have a fitted effect of over 15% in size
In short: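 Caspase-3/7 induction was measured by Caspase-Glo 3/7 luminescence (30 min, room temperature) after a 17 hr compound exposure of wild-type HepG2 cells seeded at 2,000 per well and pre-incubated 5 hr.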

[12] = Caspase-3/7 induction in CHO-K1 cells by small molecules, qHTS cell viability counter screen (AID 1346979); note: nearly all actives have a fitted effect of over 35% in size; note: potency is the fitted concentration of half-maximal effect
In short: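 Cytotoxicity counter screen run in parallel with the caspase-3/7 assay: CHO-K1 cells, 16hr compound treatment at 37C, then CellTiter-Fluor for 1hr before fluorescence reading.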

[13] = Caspase-3/7 induction in CHO-K1 cells by small molecules, qHTS assay (AID 1346980); note: nearly all actives have a fitted effect of over 15% in size
In short: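 Luminescent Caspase-Glo 3/7 read (30min, room temperature) quantified apoptosis induction. Cells were wild-type CHO-K1, treated with compound for 17hr at 37 C and 5% CO2.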

[14] = Caspase-3/7 induction in HepG2 cells by small molecules, qHTS cell viability counter screen (AID 1346981); note: nearly all actives have a fitted effect of over 30% in size; note: potency is the fitted concentration of half-maximal effect
In short: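 After a 5-hr attachment period at 37 C and 5% CO2, wild-type HepG2 cells received compounds in DMSO. Sixteen hours later CellTiter-Fluor was dispensed and the fluorescent signal quantified after a further hour.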

[15] = molecular target: Nuclear receptor subfamily 1 group I member 2 (Homo sapiens) (UniProt O75469); assay: Human pregnane X receptor (PXR) small molecule agonists, qHTS assay (AID 1346982); note: nearly all actives have a fitted effect of over 35% in size; note: potency is the fitted concentration of half-maximal effect
Nuclear receptor subfamily 1 group I member 2 (Homo sapiens), sequence (O75469 whole entry, looked up): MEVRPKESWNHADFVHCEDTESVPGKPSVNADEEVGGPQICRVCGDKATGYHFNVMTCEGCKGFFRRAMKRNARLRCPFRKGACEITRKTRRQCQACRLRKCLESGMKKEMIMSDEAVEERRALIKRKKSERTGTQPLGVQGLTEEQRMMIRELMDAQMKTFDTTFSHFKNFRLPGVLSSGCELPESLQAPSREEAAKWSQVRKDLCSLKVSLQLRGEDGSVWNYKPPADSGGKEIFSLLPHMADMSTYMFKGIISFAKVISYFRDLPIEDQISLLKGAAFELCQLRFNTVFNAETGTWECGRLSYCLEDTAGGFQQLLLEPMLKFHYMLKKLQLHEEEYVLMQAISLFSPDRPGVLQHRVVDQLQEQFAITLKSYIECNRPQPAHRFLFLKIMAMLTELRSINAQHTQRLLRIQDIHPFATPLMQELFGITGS
In short: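 Tox21 qHTS; PXR-Luc HepG2; compounds pinned from DMSO; 24 hr, 37 C; ONE-Glo luciferase detection, 30 min room temperature.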

[16] = molecular target: Nuclear receptor subfamily 1 group I member 2 (Rattus norvegicus) (UniProt Q9R1A7); assay: Rat pregnane X receptor (rPXR) activation by small molecules, qHTS assay (AID 1346983); conditions: rPXR luciferase reporter cells, One-Glo luminescence, 24 h; stronger effect = higher value; note: nearly all actives have a fitted effect of over 20% in size
Nuclear receptor subfamily 1 group I member 2 (Rattus norvegicus), sequence (Q9R1A7 whole entry, looked up): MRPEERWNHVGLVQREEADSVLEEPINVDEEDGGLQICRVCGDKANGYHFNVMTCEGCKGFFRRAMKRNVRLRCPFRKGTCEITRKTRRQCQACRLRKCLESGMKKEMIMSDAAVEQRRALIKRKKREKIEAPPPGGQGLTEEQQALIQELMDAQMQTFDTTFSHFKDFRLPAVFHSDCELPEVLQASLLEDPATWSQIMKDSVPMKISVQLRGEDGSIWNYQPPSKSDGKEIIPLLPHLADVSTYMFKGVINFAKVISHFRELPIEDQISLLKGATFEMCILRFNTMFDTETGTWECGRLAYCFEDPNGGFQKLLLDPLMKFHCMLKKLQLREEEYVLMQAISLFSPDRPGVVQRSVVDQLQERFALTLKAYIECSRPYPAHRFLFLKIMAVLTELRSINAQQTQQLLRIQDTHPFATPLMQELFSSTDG
In short: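 Luminescent readout (One-Glo luciferase, 30 min room temperature) followed 24 hr compound treatment at 37 C of rPXR cells plated 2,000 per well and preincubated 5hr; qHTS format with compounds delivered in DMSO.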

[17] = molecular target: Nuclear receptor subfamily 1 group I member 2 (Homo sapiens) (UniProt O75469); assay: CYP3A4 induction through human pregnane X receptor (PXR) by small molecules, qHTS assay (AID 1346984); note: nearly all actives have a fitted effect of over 40% in size
In short: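 Cells (DPX-2; HepG2 with PXR element plus CYP3A4-promoter luciferase) settled 5hr, then were treated 24hr at 37C. A 3hr, 3uM-final Luciferin-IPA step preceded luminescence measurement with One-Glo.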

[18] = molecular target: Nuclear receptor subfamily 1 group I member 2 (Homo sapiens) (UniProt O75469); assay: Human pregnane X receptor (PXR) activation by small molecules, qHTS assay (AID 1346985); note: nearly all actives have a fitted effect of over 40% in size
In short: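 DPX-2 cells (HepG2 co-transfected with a PXR response element and a CYP3A4-promoter luciferase construct) were seeded at 2,000 per well, rested 5 hr at 37C, then exposed to DMSO-dissolved compounds for 24 hr. Activation was read as luciferase luminescence.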

[19] = molecular target: Cytochrome P450 2D6 (Homo sapiens) (UniProt P10635); assay: Cytochrome P450 Family 2 Subfamily D Member 6 (CYP2D6) small molecule antagonists: luciferase reporter qHTS assay (AID 1671196); note: nearly all actives have a fitted effect of over 50% in size; note: potency is the fitted concentration of half-maximal effect
Cytochrome P450 2D6 (Homo sapiens), sequence (P10635 whole entry, looked up): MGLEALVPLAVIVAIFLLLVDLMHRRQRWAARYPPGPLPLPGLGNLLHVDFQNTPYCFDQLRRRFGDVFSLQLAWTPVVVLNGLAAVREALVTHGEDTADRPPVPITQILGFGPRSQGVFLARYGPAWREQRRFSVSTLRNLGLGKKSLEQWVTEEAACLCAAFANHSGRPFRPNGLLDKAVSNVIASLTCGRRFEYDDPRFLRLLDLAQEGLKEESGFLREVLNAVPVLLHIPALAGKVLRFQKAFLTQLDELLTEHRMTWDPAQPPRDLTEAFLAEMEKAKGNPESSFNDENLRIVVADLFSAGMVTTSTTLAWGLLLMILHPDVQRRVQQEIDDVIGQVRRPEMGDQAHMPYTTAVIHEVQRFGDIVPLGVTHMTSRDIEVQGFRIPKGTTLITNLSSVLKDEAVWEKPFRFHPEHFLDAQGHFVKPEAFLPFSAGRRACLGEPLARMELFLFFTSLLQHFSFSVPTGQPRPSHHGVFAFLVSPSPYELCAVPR
In short: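 Room-temperature luminescent CYP2D6 activity assay: compound preincubated 10 min with enzyme–substrate mix, NADPH-initiated reaction 1 h, detection reagent 20 min before reading.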

[20] = molecular target: Progesterone receptor (Homo sapiens) (UniProt P06401); assay: qHTS assay to identify small molecule antagonists of the progesterone receptor (PR) signaling pathway (AID 1346795; active = well fitted inhibition curve with a large enough effect in the signal ratio in the repeat runs, not every such curve was filed as active; the % refers to the signal ratio; note: potency is the fitted concentration of half-maximal effect)
In short: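 Antagonist mode: compounds tested against 1 nM (final) promegestone stimulation in HEK293T cells expressing PR-UAS-bla reporter, 16 hr at 37C, 5% CO2; beta-lactamase activity detected via B/G FRET substrate after 2 hr at room temperature.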
% is set by controls: 0 for no effect and ±100 for the full control effect.

COc1ccc(Cc2cnc(N)nc2N)cc1OC
inactive: Potency [1] | Potency [2] | Potency [3] | Potency [4] | Potency [5] | Potency [6] | outcome [7] | Potency [8] | Potency [9] | Potency [10] | Potency [11] | Potency [12] | Potency [13] | Potency [14] | Potency [15] | max activation [16] 10.3% | Potency [17] | Potency [18] | Potency [19]

CCC(CO)(CO)COCC(CC)(CO)CO
inactive: Potency [1] | Potency [2] | Potency [20] | Potency [4] | Potency [5] | Potency [6] | Potency [8] | Potency [9] | Potency [10] | Potency [11] | Potency [12] | Potency [13] | Potency [14] | Potency [15] | Potency [19]

CCOc1ccccc1C(N)=O
inactive: Potency [1] | Potency [2] | Potency [3] | Potency [4] | Potency [5] | Potency [6] | outcome [7] | Potency [8] | Potency [9] | Potency [10] | Potency [11] | Potency [12] | Potency [14] | Potency [15] | max activation [16] -0.87% | Potency [17] | Potency [18] | Potency [19]

Cc1cc(C2(c3cc(C)c(O)cc3C)OS(=O)(=O)c3ccccc32)c(C)cc1O
inactive: Potency [2] | Potency [4] | Potency [5] | Potency [6] | Potency [11] | Potency [13]
active: Potency [1] 30.6 µM and 21.7 µM | Potency [20] 61.1 µM | Potency [10] 35.5 µM and 13.7 µM | Potency [12] 30.6 µM and 13.7 µM | Potency [14] 30.6 µM and 19.3 µM | Potency [19] 39.9 µM
61.1 µM (active) and inactive: Potency [15]

COc1nc(C)nc(Cl)c1NC1=NCCN1
inactive: Potency [1] | Potency [2] | Potency [3] | Potency [4] | Potency [5] | Potency [6] | Potency [8] | Potency [9] | Potency [10] | Potency [11] | Potency [12] | Potency [13] | Potency [14] | Potency [15] | max activation [16] -0.617% | Potency [17] | Potency [18] | Potency [19]

CC(C)CCOCc1ccccc1
inactive: Potency [1] | Potency [2] | Potency [20] | Potency [4] | Potency [5] | Potency [6] | Potency [8] | Potency [9] | Potency [10] | Potency [12] | Potency [13] | Potency [14] | Potency [15] | Potency [19]
